Source: PubChem BioAssay AID504329 (Southern Research Specialized Biocontainment Screening …, 2011)
Hit rate of the full screen: of about 340,000 compounds, about 1,000 (0.29%) were called active. These entries were drawn from the full list. Potency and affinity values are given separately. A number with no mark means an inactive call. Cut-off read from the data, not from the text of the source: inconclusive = inhibition above about 27% without an active follow-up result; inactive = below that.

assay: NS1A inhibition, H1N1 influenza, cell based functional assay (AID 504329); details: percent inhibition, at 12.5 µM, active compounds read high

SMILES | inhibition
Cc1ncc(CO)c(/C=N/NC(=O)c2ccccc2Br)c1O | 18.5%
Cc1ncc(CO)c(/C=N/NC(=O)c2ccc(O)cc2)c1O | 15.5%
Cc1ncc(CO)c(/C=N/NC(=O)c2ccoc2C)c1O | 7.34%
COc1ccccc1NS(=O)(=O)c1cccc(C(=O)N/N=C/c2c(CO)cnc(C)c2O)c1 | 17.7%
COc1ccc(C(=O)N/N=C/c2c(CO)cnc(C)c2O)cc1 | 21.8%
O=C(N/N=C/c1ccccn1)c1cccc(S(=O)(=O)N2CCCC2)c1 | -3%
CC(C)C(NC(=O)C1CC(=O)N(Cc2ccccc2)C1)c1nc2ccccc2[nH]1 (stereo unspecified) | -13.6%
O=C(c1cc2ccccc2c(=O)o1)N1CCCCCC1 | -12.3%
Cc1cc(N2CCOCC2)ccc1/C=C1\NC(=O)N(Cc2ccccc2F)C1=O | -4.62%
CC(=O)Nc1nc(CCl)cs1 | -0.43%
Cn1c(O)c(N=Nc2ccc(F)cc2)c2ccccc21 | -0.89%
Oc1ccc(N=Nc2ccc3ccccc3c2)cc1 | 3.88%
NS(=O)(=O)c1ccc(N=Nc2c(O)ccc3ccccc23)cc1 | 7.02%
O=C(O)c1cc(N=Nc2c(O)ccc3ccccc23)cc(C(=O)O)c1 | 13.6%
O=S(=O)(O)c1cccc(N=Nc2c(O)ccc3ccccc23)c1 | 22.8%
NS(=O)(=O)c1ccc(N=Nc2c(O)c(C(=O)O)cc3ccccc23)cc1 | 14%
O=C(O)c1cc2ccccc2c(N=Nc2cccnc2)c1O | 16.2%
Oc1[nH]c2ccccc2c1N=Nc1ccccc1F | -4.52%
Cc1ccccc1C(=O)N=c1sccn1C | -5.97%
O=C(NC1CCCCC1)c1c(O)nc2sccn2c1=O | 0.11%
O=C(COc1ccccc1Cl)Nc1ccccc1C(=O)Nc1cccc(C(=O)O)c1 | 1.12%
COc1ccc(-c2cc(C(=O)Nc3cccc(S(=O)(=O)NCc4ccco4)c3)c3ccccc3n2)cc1OC | -2.45%
COc1ccccc1C(=O)N/C(=C\c1ccc(Br)cc1)C(=O)NCCO | -1.68%
COC(=O)N/N=C(\C)c1ccc(C)c([N+](=O)[O-])c1 | 2.68%
CCC(CC)C(=O)Nc1nnc(S(=O)(=O)Nc2ccccc2C)s1 | -5.98%
O=C(COc1ccccc1)NCC(=O)N/N=C/c1ccco1 | 8.38%

SMILES | inhibition
O=C(Nc1ccccc1N1CCOCC1)c1cccc(Oc2ccccc2)c1 | 5.8%
Oc1[nH]c2ccccc2c1N=Nc1ccccn1 | -23.1%
CCCCn1c(O)c(N=Nc2ccccn2)c2ccccc21 | -1.48%
CN(C)S(=O)(=O)c1ccc(Cl)c(C(=O)NNC(=O)Cc2nc3ccccc3n2C)c1 | -3.93%
CCO/C=C1\C(=O)N(c2ccccc2)C(=O)c2ccccc21 | 4.03%
Cc1cc(C)nc(NS(=O)(=O)c2ccc(N3C(=O)c4ccccc4C3=O)cc2)n1 | -5.14%
CCO/C=C1/C(=O)N(c2ccc(OC)cc2)C(=O)c2ccccc21 | 1.21%
CCOc1ccc(N2C(=O)c3ccccc3C2=O)cc1 | 5.19%
Cc1[nH]c2ccccc2c1C(=O)C(=O)N1CCCc2ccccc21 | -5.75%
Nc1ccc(N(CCO)CCO)cc1 | 11.7%
Cc1cc(N(CCO)CCO)ccc1C(c1ccc(N(CCO)CCO)cc1C)c1ccccc1Cl | 19.6%
O=C1CCC(C(=O)N2CCSCC2)CN1CCc1ccccc1 (stereo unspecified) | 5.31%
CCOC(=O)C1=C(Cc2ccc(F)cc2)C(=O)c2ccccc2C1=O | 19.2%
CCOC(=O)C1=C(Cc2ccc(Cl)cc2)C(=O)c2ccccc2C1=O | 21.1%
N#Cc1c(N)nc2c(c1-c1ccc(F)cc1)CCC2 | 0.84%
C[C@H](C(=O)NCc1ccccc1)C(=O)c1ccccc1 | 8.83%
COc1ccc(-c2csc(N(CCc3ccc(OC)c(OC)c3)C(=O)COc3ccccc3)n2)cc1 | 1.44%
CC(C)CCn1nnnc1C(c1ccc(F)cc1)N1CCC(C(N)=O)CC1 (stereo unspecified) | -2.77%
CC(=O)c1ccc(-c2ccccc2)cc1 | 7.71%
O=C(NCc1cccs1)C1CCN(c2nccs2)CC1 | 5.59%
COc1ccc(/C=N\NC(=O)C2=NNC(=O)C2C)cc1 (stereo unspecified) | 3.13%
COc1cc(/C=N/NC(=O)C2=NNC(=O)C2C)ccc1O (stereo unspecified) | -32.2%
O=C(N/N=C/c1ccc(Br)cc1)c1cc[n+]([O-])cc1 | 6.04%
COc1cc(/C=N/NC(=O)c2ccncc2)c([N+](=O)[O-])cc1OC | -2.25%
COc1cc(/C=N/NC(=S)Nc2cccc(C(=O)O)c2)ccc1O | -4%
O=C(N/N=C/c1ccccc1)c1cc[n+]([O-])cc1 | -4.01%

SMILES | inhibition
COc1cc(OC)c([N+](=O)[O-])cc1/C=N/NC(=O)c1ccncc1 | 1.29%
COc1cc(/C=N/NC(=S)Nc2cccc(C(=O)O)c2)cc(OC)c1OC | -7.56%
CC(NC(=O)c1ccc(NC(=O)CC2SC(N3CCCC3)=NC2=O)cc1)c1ccccc1 (stereo unspecified) | -7.82%
O=S(=O)(c1ccc(S(=O)(=O)N2CCOCC2)cc1)N1CCCC1 | 4.18%
CCCCC(=O)N(c1ccc(C(=O)O)cc1)c1nc(-c2ccc(Cl)cc2)c(CC)s1 | -4.2%
O=C(NC1CCCCC1)C1CC(=O)N(Cc2ccccc2)C1 (stereo unspecified) | -1.57%
C[N+](C)(C)C(Cc1ccccc1)C(=O)[O-] (stereo unspecified) | -4.58%
COc1cccc(/C=N/NC(=O)C(=O)NCc2cccnc2)c1OC | -5.14%
CCOc1cc(Br)cc(/C=N/NC(=O)c2cccnc2)c1O | 15.9%
O=C(O)c1cccc(NC(=S)N/N=C/c2cccc(O)c2)c1 | 2.28%
COc1cc(OC)c(OC)cc1/C=N/NC(=O)C[n+]1ccccc1 | -11.7%
O=C(O)c1cccc(NC(=S)N/N=C/c2cccnc2)c1 | 4.47%
COc1ccccc1/C=N/NC(=O)C(=O)NCc1cccnc1 | -1.04%
CCOc1cc(/C=N/NC(=O)c2cccnc2)ccc1O | 11.3%
COc1cccc(/C=N/NC(=O)C[n+]2ccccc2)c1OC | 0.86%
CCOc1ccc(NS(=O)(=O)c2cccc(C(=O)NCC3(N(C)C)CCCCC3)c2)cc1 | 0.36%
Cc1cc2nc(-c3ccc[nH]c3=O)n(Cc3ccc(F)cc3)c2cc1C | 1.86%
COc1cccc(CNC(=O)COC(=O)C23CC4CC(CC(Cl)(C4)C2)C3)c1 | -9.8%
O=C(CN(Cc1ccccc1Cl)C(=O)c1ccc(CN2CCOCC2)o1)NCc1ccccc1 | 1.95%
O=c1c2ccccc2nc(SCCN2CCCCC2)n1CCc1ccccc1 | 6.75%
CC/C(C)=N/N1C(=O)c2ccccc2NC1(C)CC (stereo unspecified) | 5.09%
O=C(CCc1c[nH]c2ccccc12)NCC1CCCO1 (stereo unspecified) | -2.9%
O=C(Cn1c(-c2ccccc2)noc1=O)Nc1ccc(S(=O)(=O)N2CCOCC2)cc1 | 2.21%
Cc1nonc1C(=O)N/N=C/c1cccc(O)c1 | -4.77%
O=C(N/N=C/c1ccc(O)cc1)c1ccncc1 | -6.99%
COc1ccccc1C=NNC(=O)c1ccncc1 | -14.4%

SMILES | inhibition
O=C(N/N=C/c1ccccc1C(=O)O)c1ccncc1 | -0.84%
O=C(CNC(=O)c1ccncc1)N/N=C/c1ccc(O)cc1O | 9.53%
COc1cccc(/C=N/NC(=O)CNC(=O)c2ccncc2)c1O | 10.4%
O=C(N/N=C/c1ccccc1Cl)c1ccncc1 | 2.1%
Cc1nonc1C(=O)N/N=C/c1ccc(O)c(O)c1 | -5.97%
CC(NC(=O)COC(=O)/C=C/c1ccco1)c1ccccc1 (stereo unspecified) | -3.74%
CCOC(=O)c1ccccc1NC(=O)CSc1nc(N)cc(=O)[nH]1 | -7.55%
CN(C)C(=O)c1ccc(NC(=O)COc2cccc(Oc3ccccc3)c2)cc1 | -4.79%
CC(C)CCC(C(=O)O)C(C)CC(=O)NC1CCCCC1 (stereo unspecified) | 4.04%
CCC(C)[C@H](NC(=O)N1CC(=O)Nc2ccccc21)C(=O)N1CCC(C(=O)O)CC1 (stereo partly specified) | 1.95%
Cc1cccc(N(C(=O)CNC(=O)c2ccco2)C(C(=O)NC2CCCC2)c2ccncc2)c1C (stereo unspecified) | 6.68%
CCCn1cc(CN2CCC(n3nccc3NC(=O)CCOc3ccccc3)CC2)c(C)n1 | 3.28%
CN1CCN(c2ccc(S(=O)(=O)N3CCCCC3)cn2)CC1 | -0.41%
O=C(COC(=O)c1cc([N+](=O)[O-])ccc1N1CCOCC1)Nc1ccc(Cl)cc1 | -5.7%
Cc1cccc(C)c1C(=O)N[C@@H](Cc1ccccc1)C(=O)O | 2.25%
O=C(N/N=C/c1ccccc1O)NC12CC3CC(CC(C3)C1)C2 | -3.3%
O=C(NN=Cc1ccccc1O)C1CC1 | -17.2%
O=c1[nH]c2cc(Cl)c(Cl)cc2o1 | -8.2%
O=C(COC(=O)C1(c2ccccc2)CC1)NNC(=O)c1ccccc1F | -15.8%
CC1(C)CC(=O)C(N=Nc2c(Cl)cc(Cl)cc2Cl)=C(O)C1 | 9.91%
CC1(C)CC(=O)C(N=Nc2ccc(-c3ccccc3)cc2)=C(O)C1 | 10.2%
Cc1c(N=Nc2c(O)n(C)c(=O)n(C)c2=O)c(=O)n(-c2ccccc2)n1C | 3.65%
Cc1c(N=Nc2ccc(O)cc2)c(=O)n(-c2ccccc2)n1C | -3.89%
